Data: the supplement of paper PMC10127200
Where a name gives a salt, the structure may show the parent alone.

Legend:
Assay in all cases: Euclidean distance of Cell Painting phenotypic profile (signed KS, 77 features) to DMSO centroid (dimensionless distance); 5 or 10 uM (library dependent); higher = stronger phenotypic change vs DMSO (phenoactivity)
Conditions in all cases: 48 h
786-O = test system: 786-O
Summary of the method: (§1)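 Library compounds were applied at 10 or 5 uM, depending on the library, with 0.1% DMSO final, for 48 h to five cancer lines and a healthy fibroblast line. After staining, cells were imaged confocally at 20X across 9 fields per well, and Harmony extracted 77 features, each scored as a signed Kolmogorov-Smirnov statistic against vehicle wells on the same plate. Phenoactivity is the Euclidean distance between each profile and the median vehicle profile, with profiles first plate-position corrected, correlation-weighted and averaged over replicates at the top dose.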

A549 = test system: A549
Summary of the method: as §1

DU145 = test system: DU145
Summary of the method: as §1

FB = test system: FB
Summary of the method: as §1

HEPG2 = test system: HEPG2
Summary of the method: as §1

OVCAR4 = test system: OVCAR4
Summary of the method: as §1

Compound | Euclidean distance (786-O) | Euclidean distance (A549) | Euclidean distance (DU145) | Euclidean distance (FB) | Euclidean distance (HEPG2) | Euclidean distance (OVCAR4)
COc1cccc2c1C(=O)c1c(O)c3c(c(O)c1C2=O)C[C@@](O)(C(C)=O)C[C@@H]3O[C@H]1C[C@H](N)[C@H](O)[C@H](C)O1 [Daunorubicin HCl] | 5.05 | 5.5 | 5.6 | 4.91 | 4.88 | 5.41
Cc1nc(C(=O)NCC(=O)O)c(O)c2ccc(Oc3ccccc3)cc12 | 1.71 | 1.55 | 1.53 | 2.88 | 1.32 | 1.92
OCc1cc([C@@H](O)CNCCCCCCOCCOCc2c(Cl)cccc2Cl)ccc1O [Vilanterol Trifenate] | 1.28 | 0.985 | 1.38 | 1.28 | 0.721 | 1.76
OC(c1ccccc1)(c1ccccc1)C12CC[N+](CCOCc3ccccc3)(CC1)CC2 [Umeclidinium bromide] | 0.834 | 1.43 | 0.97 | 1.27 | 0.7 | 1.64
CC(C)[C@H]1C(=O)N[C@@H](CCCNC(=N)N)C(=O)NCC(=O)N[C@@H](CC(=O)O)C(=O)N[C@H](Cc2ccccc2)C(=O)N1C [Cilengitide] | 2.25 | 1.28 | 0.875 | 1.15 | 4.37 | 2.86
Cc1ccc(NC(=O)C2(c3ccc4c(c3)OC(F)(F)O4)CC2)nc1-c1cccc(C(=O)O)c1 [VX-809 (Lumacaftor)] | 1.11 | 0.637 | 1.55 | 0.88 | 0.294 | 1.02
CN(C)C(=O)COC(=O)Cc1ccc(OC(=O)c2ccc(NC(=N)N)cc2)cc1 [Camostat Mesilate] | 1.16 | 0.62 | 1.08 | 0.645 | 0.823 | 1.71
CCc1cc(C(N)=O)ccc1-n1nc(C(C)C)c2c(-n3cnc(-c4cnn(C)c4)c3)ccnc21 | 3.26 | 3.06 | 3.79 | 3.38 | 3.38 | 2.86
O=C1[C@@H]2[C@H]3CC[C@H](C3)[C@@H]2C(=O)N1C[C@@H]1CCCC[C@H]1CN1CCN(c2nsc3ccccc23)CC1 [lurasidone] | 1.37 | 1.25 | 1.92 | 1.35 | 0.479 | 1.27
O=S(=O)(O)CCSSCCS(=O)(=O)O [Dimesna] | 0.983 | 1.01 | 1.18 | 1.16 | 0.803 | 1.13
CCn1c(N)c(C(=O)NC)c(=O)c2ccc(C#CC(C)(O)COC)nc21 (stereo unspecified) | 0.634 | 0.765 | 0.681 | 1.97 | 1.53 | 0.668
Nc1c(CC(=O)O)cccc1C(=O)c1ccccc1 [Amfenac Sodium Monohydrate] | 1.3 | 0.843 | 0.909 | 1.46 | 0.424 | 1.11
COc1ccc(NC(=O)c2ccc(C(=N)N(C)C)cc2)c(C(=O)Nc2ccc(Cl)cn2)c1 [Betrixaban] | 1.22 | 0.664 | 0.647 | 0.875 | 0.841 | 0.904
CC1COc2c(N3CCN(C)CC3)c(F)cc3c(=O)c(C(=O)O)cn1c23 (stereo unspecified) [Ofloxacin] | 1.01 | 0.65 | 0.81 | 0.702 | 0.545 | 1.25
CNC(=O)c1ccc2cc([C@@]3(O)CCn4cncc43)ccc2c1 [TAK-700 (Orteronel)] | 0.951 | 0.683 | 0.67 | 1.1 | 1.1 | 0.845
CN1C(=O)C(C)(C)Oc2c(-c3cn(C)c(=O)c4[nH]ccc34)cc(S(C)(=O)=O)cc21 | 4.28 | 2.7 | 2.87 | 3.94 | 2.29 | 2.42
CCCCOc1ccc(C(=O)CCN2CCCCC2)cc1 [Dyclonine HCl] | 1.45 | 0.937 | 1.42 | 0.997 | 1.96 | 0.828
CN1CC[C@H](c2c(O)cc(O)c3c(=O)cc(-c4ccccc4Cl)oc23)[C@H](O)C1 [Flavopiridol HCl] | 3.1 | 3.15 | 3.43 | 3.29 | 2.41 | 3.45
CC(C)Nc1cccnc1N1CCN(C(=O)c2cc3cc(NS(C)(=O)=O)ccc3[nH]2)CC1 [Delavirdine (mesylate)] | 1.18 | 0.811 | 2.31 | 1.56 | 0.607 | 1.51
CCS(=O)(=O)N1CCN(c2ccc(Nc3ncc(C(N)=O)c(NC4CC4)n3)cc2)CC1 | 2.57 | 3.03 | 3.16 | 2.62 | 2.51 | 3.39
CC#CC(=O)N1CCC[C@H]1c1nc(-c2ccc(C(=O)Nc3ccccn3)cc2)c2c(N)nccn12 [Acalabrutinib (ACP-196)] | 0.929 | 0.693 | 2.19 | 1.3 | 3.25 | 1.22
